The campaign covered roughly 5,500 compounds. About 2,000 (36%) were called active. Another 18% or so got no clear call; they are omitted. Rule as the data show it: active = normalized growth mostly below about 0.91 (no sharp cut-off); inconclusive = no clear call, values can overlap the other calls; inactive = mostly above about 0.92. The list shows a part of the results.
Assay: chemical genetic growth profiling, strain panel (AID 1159580);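 also: tested at 20 µM; growth read once vehicle control cultures reached saturation at 30 °C; 1 = growth at the plate median or of vehicle wells; lower values mean less growth of the strain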
Settings: growth OD

Measured: normalized growth

CCC(=O)OC1[C@@H]2CC3=C4CC(=O)O[C@@H](c5ccoc5)[C@]4(C)CCC3[C@@](C)(C2=O)[C@@H](CC(=O)OC)C1(C)C (stereo partly specified)
inactive: S. cerevisiae deletion strains, locus YJR066W, strain TOR1, hits give low values 0.936 | S. cerevisiae deletion strains, locus YKL009W, strain mrt4, hits give low values 1 | S. cerevisiae deletion strains, locus YKL068W, hits give low values 1.01 | S. cerevisiae deletion strains, locus YKL085W, strain MDH1 (second series), hits give low values 1 | S. cerevisiae deletion strains, locus YKL085W, strain MDH1, hits give low values 1 | S. cerevisiae deletion strains, locus YKL160W, strain elf1, hits give low values 1.01 | S. cerevisiae deletion strains, locus YKL190W, strain CNB1, hits give low values 0.999 | S. cerevisiae deletion strains, locus YKR001C, strain vps1, hits give low values 1.02 | S. cerevisiae deletion strains, locus YKR026C, strain gcn3, hits give low values 0.991 | S. cerevisiae deletion strains, locus YKR091W, strain srl3, hits give low values 0.984 | S. cerevisiae deletion strains, locus YLL001W, strain dnm1, hits give low values 1 | S. cerevisiae deletion strains, locus YLL026W, hits give low values 0.988 | S. cerevisiae deletion strains, locus YLL041C, strain sdh2, hits give low values 0.992 | S. cerevisiae deletion strains, locus YLR027C, strain aat2, hits give low values 0.992 | S. cerevisiae deletion strains, locus YLR039C, strain RIC1, hits give low values 0.884 | S. cerevisiae deletion strains, locus YLR058C, strain SHM2, hits give low values 1 | S. cerevisiae deletion strains, locus YLR102C, strain apc9, hits give low values 1.02 | S. cerevisiae deletion strains, locus YLR113W, strain HOG1, hits give low values 1.01 | S. cerevisiae deletion strains, locus YLR221C, strain rsa3, hits give low values 0.985 | S. cerevisiae deletion strains, locus YLR258W, strain gsy2, hits give low values 1.01 | S. cerevisiae deletion strains, locus YLR262C, strain YPT6 (second series), hits give low values 0.908 | S. cerevisiae deletion strains, locus YLR262C, strain YPT6, hits give low values 0.782 | S. cerevisiae deletion strains, locus YLR268W, strain sec22, hits give low values 0.997 | S. cerevisiae deletion strains, locus YLR320W, strain mms22, hits give low values 0.976 | S. cerevisiae deletion strains, locus YLR342W, strain FKS1, hits give low values 0.981 | S. cerevisiae deletion strains, locus YLR357W, strain rsc2, hits give low values 1.03 | S. cerevisiae deletion strains, locus YLR370C, strain arc18, hits give low values 0.983 | S. cerevisiae deletion strains, locus YLR371W, strain rom2, hits give low values 1.01 | S. cerevisiae deletion strains, locus YLR384C, strain iki3, hits give low values 1 | S. cerevisiae deletion strains, locus YLR418C, strain cdc73, hits give low values 1.03 | S. cerevisiae deletion strains, locus YML016C, strain PPZ1, hits give low values 1 | S. cerevisiae deletion strains, locus YML032C, strain rad52, hits give low values 1.02 | S. cerevisiae deletion strains, locus YML120C, strain ndi1, hits give low values 0.999 | S. cerevisiae deletion strains, locus YML124C, strain tub3, hits give low values 1.01 | S. cerevisiae deletion strains, locus YMR058W, strain fet3, hits give low values 0.994 | S. cerevisiae deletion strains, locus YMR078C, strain ctf18, hits give low values 1.02 | S. cerevisiae deletion strains, locus YMR125W, strain sto1, hits give low values 0.996 | S. cerevisiae deletion strains, locus YMR129W, hits give low values 0.998 | S. cerevisiae deletion strains, locus YMR205C, strain PFK2, hits give low values 0.995 | S. cerevisiae deletion strains, locus YMR223W, strain ubp8, hits give low values 1.01 | S. cerevisiae deletion strains, locus YMR231W, strain pep5, hits give low values 0.955 | S. cerevisiae deletion strains, locus YMR307W, strain GAS1, hits give low values 0.842 | S. cerevisiae deletion strains, locus YNL067W, strain RPL9B, hits give low values 1.01 | S. cerevisiae deletion strains, locus YNL071W, strain lat1, hits give low values 0.993 | S. cerevisiae deletion strains, locus YNL153C, strain GIM3, hits give low values 1.02 | S. cerevisiae deletion strains, locus YNL183C, strain NPR1, hits give low values 0.946 | S. cerevisiae deletion strains, locus YNL209W, strain ssb2, hits give low values 1 | S. cerevisiae deletion strains, locus YNL233W, strain BNI4, hits give low values 0.954 | S. cerevisiae deletion strains, locus YNL248C, strain rpa49, hits give low values 0.992 | S. cerevisiae deletion strains, locus YNL250W, strain rad50, hits give low values 1.01 | S. cerevisiae deletion strains, locus YNL271C, strain bni1, hits give low values 1.01 | S. cerevisiae deletion strains, locus YNL298W, strain CLA4, hits give low values 1.03 | S. cerevisiae deletion strains, locus YNL307C, strain MCK1, hits give low values 1.01 | S. cerevisiae deletion strains, locus YNL322C, strain KRE1 (second series), hits give low values 0.996 | S. cerevisiae deletion strains, locus YNL322C, strain KRE1, hits give low values 0.992 | S. cerevisiae deletion strains, locus YNR049C, strain mso1, hits give low values 0.989 | S. cerevisiae deletion strains, locus YNR052C, strain pop2, hits give low values 1.03 | S. cerevisiae deletion strains, locus YOL012C, strain htz1 1.24 | S. cerevisiae deletion strains, locus YOL147C, strain pex11, hits give low values 1.02 | S. cerevisiae deletion strains, locus YOR001W, strain rrp6, hits give low values 0.994 | S. cerevisiae deletion strains, locus YOR061W, strain CKA2, hits give low values 0.996 | S. cerevisiae deletion strains, locus YOR069W, strain VPS5, hits give low values 1 | S. cerevisiae deletion strains, locus YOR070C, strain gyp1, hits give low values 0.988 | S. cerevisiae deletion strains, locus YOR080W, strain dia2, hits give low values 0.981 | S. cerevisiae deletion strains, locus YOR083W, strain WHI5, hits give low values 1.02 | S. cerevisiae deletion strains, locus YOR106W, strain vam3, hits give low values 1.03 | S. cerevisiae deletion strains, locus YOR136W, strain idh2, hits give low values 1.02 | S. cerevisiae deletion strains, locus YOR144C, strain elg1, hits give low values 1.01 | S. cerevisiae deletion strains, locus YOR184W, strain ser1, hits give low values 0.989 | S. cerevisiae deletion strains, locus YOR231W, strain MKK1, hits give low values 1.01 | S. cerevisiae deletion strains, locus YOR265W, strain rbl2, hits give low values 0.994 | S. cerevisiae deletion strains, locus YOR270C, strain vph1, hits give low values 0.858 | S. cerevisiae deletion strains, locus YOR290C, strain snf2, hits give low values 0.996 | S. cerevisiae deletion strains, locus YOR316C, strain cot1, hits give low values 1.01 | S. cerevisiae deletion strains, locus YPL051W, strain arl3, hits give low values 0.982 | S. cerevisiae deletion strains, locus YPL055C, strain LGE1, hits give low values 1.01 | S. cerevisiae deletion strains, locus YPL078C, strain atp4, hits give low values 1.02 | S. cerevisiae deletion strains, locus YPL106C, strain sse1, hits give low values 1.04 | S. cerevisiae deletion strains, locus YPL240C, strain hsp82, hits give low values 0.99 | S. cerevisiae deletion strains, locus YPL256C, strain CLN2, hits give low values 0.983 | S. cerevisiae deletion strains, locus YPR119W, strain clb2, hits give low values 1.01 | S. cerevisiae deletion strains, locus YPR141C, strain kar3, hits give low values 1.01 | S. cerevisiae deletion strains, locus YPR163C, strain tif3, hits give low values 1.01 | S. cerevisiae deletion strains, locus YPR167C, strain met16, hits give low values 0.998 | S. cerevisiae deletion strains, strain wtn01, hits give low values 1.07 | S. cerevisiae strains, strain wild type, hits give low values 0.976

Reference: PubChem BioAssay AID1159580 (chemical genetic matrix, 2015)
